# Experimental data taken from PubChem BioAssay AID485341 (National Center for Advancing Translational Sciences (NCATS), 2010).
# The campaign covered roughly 330,000 compounds. About 1,700 (0.52%) were called active. Only a selection was taken, and actives are over-represented in it overall. Values without a mark were called inactive. Calls come from the whole dose curve; as a rule, active = well fitted inhibition curve with a large enough effect; inconclusive = small, poorly fitted or top-dose-only effect; inactive = no such curve, though single readings can be large or run the other way.
# Molecular target: Beta-lactamase (Escherichia coli (strain K12)) (UniProt P00811)
# Assay: qHTS Inhibitors of AmpC Beta-Lactamase (assay without detergent); note: nearly all actives have a fitted effect of over 20% in size
# Conditions: AmpC nitrocefin hydrolysis, absorbance 480 nm, 0.0001% Triton; series mostly up to 57.1 µM; activity change, negative = inhibition: at the top concentration
# Method: NIH Molecular Libraries Probe Production Network [MLPCN] NIH Chemical Genomics Center [NCGC] Assay Provider: Professor Brian Shoichet, UCSF Assay Overview: This aggregation profiling approach exploits the sensitivity of aggregate formation to detergent. Inhibition of b-lactamase is measured in the presence and absence of 0.01% Triton X-100. This particular assay had the prescence of 0.01% Triton X-100. See Pubchem assay "Promiscuous and Specific Inhibitors of AmpC Beta-Lactamase (assay without detergent)" for related screen. Compounds that inhibit only in the absence of detergent are considered likely promiscuous aggregators. A screen of 1,030 compounds was performed in Brian Shoichet's lab in 96-well format. AmpC activity was measured by following the absorbance at 480 nm. Nitrocefin is a chromogenic substrate: while nitrocefin is yellow (lmax 390 nm), the product of its hydrolysis is red (lmax 486 nm, 17,000 M-1). AmpC beta lactamase was provided by Shoichet Lab, UCSF.
# Buffer: 20 mM phosphate buffer, pH 7.0 Triton X-100: No Detergent screen: 0.0001%, Detergent screen: 0.01%. Reagents/Controls: Buffer in columns 3 and 4 as negative control (no enzyme). 5.3 nM AmpC in columns 1, 2, 5-48. Titration of UCSF compound 9 control (from 10 mM, then 1:2) pin-transferred to column 2. Column 1 is neutral (100% activity). Assay Steps: Six uL of reagents were dispensed to 1536-well Greiner black clear bottom plates. Compounds and controls (23 nL) were transferred via Kalypsys PinTool. The plates were incubated for 15 min at room temperature, and then 2 uL of 800 uM solution of nitrocefin was added to start the reaction. The plates were immediately transferred to and read every 20 seconds for 4 min on ViewLux (Perkin-Elmer) High-throughput CCD imager using 480 nm absorbance protocol. During dispense, reagent bottles were kept submerged into 4 deg C water bath. Keywords: NIH Roadmap, MLSCN, MLI, MLSMR, qHTS, NCGC, AmpC Beta-Lactamase, Aggregation
# Potency is the fitted concentration of half-maximal effect.
# Sequence of Beta-lactamase (Escherichia coli (strain K12)) (P00811 whole entry, looked up): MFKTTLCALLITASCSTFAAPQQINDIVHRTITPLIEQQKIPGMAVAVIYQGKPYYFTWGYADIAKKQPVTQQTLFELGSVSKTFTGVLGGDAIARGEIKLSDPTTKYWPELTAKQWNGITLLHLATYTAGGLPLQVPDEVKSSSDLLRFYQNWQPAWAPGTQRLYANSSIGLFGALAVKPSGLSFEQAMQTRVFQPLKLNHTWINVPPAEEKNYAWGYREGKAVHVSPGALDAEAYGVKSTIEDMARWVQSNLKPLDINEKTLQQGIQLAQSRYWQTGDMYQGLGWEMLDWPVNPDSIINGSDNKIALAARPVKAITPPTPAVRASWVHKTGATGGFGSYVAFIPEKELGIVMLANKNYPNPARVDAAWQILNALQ
SMILES,"activity change, negative = inhibition",Potency
CCc1ccc(NC(=O)COC(=O)c2cccs2)cc1,-24.7%,–
Cc1cccc(N2C(=O)CC(SC(N)=Nc3ccccc3)C2=O)c1 (stereo not given),-10.7%,–
CCCCn1c(=S)[nH]c2ccccc2c1=O,-26.7%,–
C=CCNC(=O)COc1coc(CN2CCN(Cc3ccccc3)CC2)cc1=O,48.1%,–
CCc1ccc(Oc2nc([N+](=O)[O-])nn2C)cc1,-10.1%,–
O=C(CCCN1C(=O)/C(=C/c2cccs2)SC1=S)Nc1ccc(O)cc1,-43.8%,–
COc1cc(Cl)c(S(=O)(=O)N2CCN(Cc3ccc4c(c3)OCO4)CC2)cc1Cl,3.51%,–
O=C(COC(=O)c1ccc(NS(=O)(=O)c2cccs2)cc1O)Nc1ccc(F)cc1,–,14.1 µM (active)
Cc1c(NC(=O)CN2C(=O)C(=O)N(Cc3ccccc3)C2=O)c(=O)n(-c2ccccc2)n1C,-15.6%,–
CN(CC(=O)NCC(c1ccccc1)N1CCCC1)S(=O)(=O)c1ccc(Cl)cc1 (stereo not given),96.8%,–
C=CCNC(=O)c1sc(SC)cc1-c1ccc(Cl)cc1,–,1 µM (active)
CCc1ccccc1NC(=O)CSc1nnc([C@@H](NC(=O)OC(C)(C)C)C(C)CC)o1 (stereo not given in full),-2.18%,–
CN(C)/C=C(/C(=O)c1ccccc1)S(=O)(=O)c1ccc(Cl)cc1,-33.1%,–
O=C(COC(=O)c1ccc(O)cc1O)NNC(=O)c1cccs1,-14.2%,–
O=C1/C(=C\c2ccccc2Cl)SC(=S)N1CCC(=O)N1CCCc2ccccc21,-9.24%,–
CSc1sc(C(=O)NNC(=O)c2ccc(Cl)cc2)c2c1C=CCC2,-47%,–
CCC(c1nnc(SCC(=O)NNC(=O)c2ccccc2)n1Cc1ccccc1)N(C)C (stereo not given),1.21%,–
C[C@@H](NC(=O)OC(C)(C)C)c1nnc(S(=O)(=O)Cc2ccccc2)o1,–,10 µM (active)
O=C(CN1C(=O)/C(=C\c2ccccc2F)SC1=S)Nc1nc2ccccc2s1,-33.9%,–
COc1cccc(-c2coc3cc4oc(=O)c(CC(=O)O)c(C)c4cc23)c1,-22.6%,–
COc1ccccc1NC(=O)COc1ccc(C(=O)OCC(=O)N(C(C)C)C(C)C)cc1OC,108%,–
COc1ccc(/C=C2/SC(=O)N(CCCCCC(=O)Nc3ccccc3C(=O)O)C2=S)cc1,-28.7%,–
C=CCNC(=O)c1csc(-c2ccccc2)n1,-25.3%,–
COc1ccccc1NC(=O)[C@H](COCc1ccccc1)NC(=O)OC(C)(C)C,0.197%,–
COc1cccc(NC(=O)CCc2nnc3ccc(N4CCC(C)CC4)nn23)c1,125%,–

SMILES,"activity change, negative = inhibition",Potency
COc1ccc(S(=O)(=O)NC(CC(=O)NCc2ccccc2OC)c2ccco2)cc1 (stereo not given),–,0.316 µM (active)
COc1ccc(N(CC(=O)Nc2cccc3ccccc23)S(C)(=O)=O)c(OC)c1,33.5%,–
COC(=O)c1cc(C(=O)OC)cc(N2C(=O)CC(N3CCN(c4ccccc4)CC3)C2=O)c1 (stereo not given),11.2%,–
COc1ccc(Cn2c(=S)[nH]c3cc(C(=O)NCCCN4CCOCC4)ccc3c2=O)cc1,35.1%,–
Cn1c(Cc2csc(N)n2)nnc1SC/C=C/c1ccccc1,-22.6%,–
O=C(CC(NS(=O)(=O)c1ccc(Cl)cc1)c1ccco1)NC1CCCC1 (stereo not given),-46.4%,–
CC(=O)N/C(=C/c1ccc(OC(F)F)cc1)C(=O)O,-19.8%,–
COc1ccc(CCN2C(=O)N(c3ccc(OC)cc3)C(=O)C2CC(=O)Nc2ccc(OC)cc2)cc1 (stereo not given),-11.7%,–
CCN1CCN(CC(=O)c2cc(OC)c(OC)c(OC)c2)CC1,-9.84%,–
CN(C)/C=C(/C(=O)c1ccc(F)cc1)S(=O)(=O)c1ccc(F)cc1,–,12.6 µM (active)
Cc1ccccc1CN1CCNC(=O)C1CC(=O)NCCC1=CCCCC1 (stereo not given),99.3%,–
O=C(CCCN1C(=O)/C(=C\c2ccco2)SC1=S)Nc1cccc2ccccc12,–,11.2 µM (active)
CCN=C1S/C(=C\c2cc(Br)ccc2OCC(=O)OCC)C(=O)N1CC,3.25%,–
COc1cc(CO)ccc1OCC(=O)Nc1cccc2ccccc12,–,14.1 µM (active)
C=CCn1c(SCCOc2ccc(OC)cc2)nnc1C(NC(=O)c1ccc(OC)cc1)C(C)C (stereo not given),3.24%,–
COc1ccc(OCCCC(=O)Nc2cccc(S(=O)(=O)N3CCCCCC3)c2)cc1,-8.29%,–
O=C(O)CCCN1C(=O)C2C3c4ccccc4C(c4ccccc43)[C@@H]2C1=O (stereo not given in full),-5.32%,–
O=C1CC(=O)N(Cc2ccccc2)C(=O)N1CCCCCCN1C(=O)CC(=O)N(Cc2ccccc2)C1=O,–,7.08 µM (active)
O=c1c2ccccc2[nH]c(=S)n1CCN1CCC(=C(c2ccc(F)cc2)c2ccc(F)cc2)CC1,–,3.16 µM (active)
COC(=O)c1ccccc1SC1CC(=O)N(c2cccc(C)c2)C1=O (stereo not given),–,7.08 µM (active)
CC(C)c1ccc(N(C(=O)c2ccco2)C(C(=O)NC2CCCC2)c2cccnc2)cc1 (stereo not given),30.8%,–
CN(C)/C=C(/C(=O)c1ccc(Cl)cc1)S(=O)(=O)c1ccccc1,-15.6%,–
COc1cc(NC(=S)NNC(=O)CC(C)C)c(OC)cc1Cl,-27%,–
O=C(CCCN1C(=O)/C(=C\c2ccccc2)SC1=S)Nc1ccccc1O,–,11.2 µM (active)
COc1cccc(NC(=O)COc2cccnc2[N+](=O)[O-])c1,-40.6%,–
